# Assay results reported in paper PMC7862700, “An all-to-all approach to the identification of sequence-specific readers for epigenetic DNA modifications on cytosine”.
# Experiments:
# Experiment in all cases: DAPPL (digital affinity profiling via proximity ligation, sequencing); 10 mM Tris-HCl pH 7.5, 50 mM NaCl, 1 mM DTT, 4% glycerol, room temperature, 30 min; GST-TFs on glutathione beads, 16-mer random dsDNA library, 0.1% formaldehyde crosslink after washing; high values mean tight binding
# Details in all cases: protein: recombinant; tags: N-terminal GST; dsDNA, one strand shown
# [1] = biological target: T1, ELK1 (Homo sapiens, UniProt P19419 1-428)
# T1 sequence: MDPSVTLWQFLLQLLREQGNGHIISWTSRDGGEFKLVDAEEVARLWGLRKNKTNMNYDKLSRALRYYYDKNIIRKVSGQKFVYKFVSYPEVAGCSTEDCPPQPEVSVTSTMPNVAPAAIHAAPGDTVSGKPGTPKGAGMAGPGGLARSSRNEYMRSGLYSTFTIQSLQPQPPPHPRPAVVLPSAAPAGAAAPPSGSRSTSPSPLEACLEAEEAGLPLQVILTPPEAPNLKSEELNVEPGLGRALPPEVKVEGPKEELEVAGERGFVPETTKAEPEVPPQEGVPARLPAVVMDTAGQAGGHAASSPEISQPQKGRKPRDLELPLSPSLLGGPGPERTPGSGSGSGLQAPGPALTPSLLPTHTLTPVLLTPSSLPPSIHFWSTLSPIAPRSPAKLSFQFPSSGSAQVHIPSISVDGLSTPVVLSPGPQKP
# How it was run: (§1)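 GST fusions of human transcription factors were expressed in yeast and captured with glutathione beads. Once given DNA barcodes and pooled alongside a tag-only sample, they were incubated for 30 min at room temperature with 200 nmole of a random double-stranded 16-mer DNA library in Tris/NaCl/DTT/glycerol buffer, then washed, crosslinked (0.1% formaldehyde), proximity-ligated, PCR-amplified and sequenced on an Illumina NextSeq500. The binding signal of each hexamer is its read frequency for a factor divided by its frequency for the tag-only sample.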
# [2] = biological target: T2, GABPA (Homo sapiens, UniProt Q06546 1-454)
# T2 sequence: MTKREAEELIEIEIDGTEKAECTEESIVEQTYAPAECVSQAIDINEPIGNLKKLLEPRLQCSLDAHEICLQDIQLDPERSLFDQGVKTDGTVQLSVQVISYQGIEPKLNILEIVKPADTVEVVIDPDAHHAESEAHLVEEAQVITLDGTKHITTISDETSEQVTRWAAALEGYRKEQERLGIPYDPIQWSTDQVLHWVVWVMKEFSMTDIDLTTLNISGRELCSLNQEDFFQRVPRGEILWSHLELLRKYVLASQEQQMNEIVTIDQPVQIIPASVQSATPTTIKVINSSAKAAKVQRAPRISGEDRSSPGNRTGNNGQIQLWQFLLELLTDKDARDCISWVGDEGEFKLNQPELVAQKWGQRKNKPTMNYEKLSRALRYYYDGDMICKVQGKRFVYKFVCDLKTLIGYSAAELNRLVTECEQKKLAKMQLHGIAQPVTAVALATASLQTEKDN
# How it was run: as §1
# [3] = biological target: T3, ERG (Homo sapiens, UniProt P11308 1-479)
# T3 sequence: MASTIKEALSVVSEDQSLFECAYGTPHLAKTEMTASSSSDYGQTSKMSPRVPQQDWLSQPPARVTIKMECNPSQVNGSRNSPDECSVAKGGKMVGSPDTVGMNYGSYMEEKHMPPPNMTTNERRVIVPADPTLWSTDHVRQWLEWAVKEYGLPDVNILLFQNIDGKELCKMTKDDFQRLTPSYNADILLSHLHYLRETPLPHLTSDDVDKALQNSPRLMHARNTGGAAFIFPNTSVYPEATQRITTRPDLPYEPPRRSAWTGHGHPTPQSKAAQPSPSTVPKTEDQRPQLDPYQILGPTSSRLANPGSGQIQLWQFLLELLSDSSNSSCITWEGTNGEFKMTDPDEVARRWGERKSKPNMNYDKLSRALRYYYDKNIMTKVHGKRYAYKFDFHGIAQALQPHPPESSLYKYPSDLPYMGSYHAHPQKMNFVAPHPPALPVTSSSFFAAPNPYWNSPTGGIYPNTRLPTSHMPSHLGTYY
# How it was run: as §1
# [4] = biological target: ELF1 (Homo sapiens, UniProt P32519 1-619)
# Sequence of ELF1 (P32519 whole entry): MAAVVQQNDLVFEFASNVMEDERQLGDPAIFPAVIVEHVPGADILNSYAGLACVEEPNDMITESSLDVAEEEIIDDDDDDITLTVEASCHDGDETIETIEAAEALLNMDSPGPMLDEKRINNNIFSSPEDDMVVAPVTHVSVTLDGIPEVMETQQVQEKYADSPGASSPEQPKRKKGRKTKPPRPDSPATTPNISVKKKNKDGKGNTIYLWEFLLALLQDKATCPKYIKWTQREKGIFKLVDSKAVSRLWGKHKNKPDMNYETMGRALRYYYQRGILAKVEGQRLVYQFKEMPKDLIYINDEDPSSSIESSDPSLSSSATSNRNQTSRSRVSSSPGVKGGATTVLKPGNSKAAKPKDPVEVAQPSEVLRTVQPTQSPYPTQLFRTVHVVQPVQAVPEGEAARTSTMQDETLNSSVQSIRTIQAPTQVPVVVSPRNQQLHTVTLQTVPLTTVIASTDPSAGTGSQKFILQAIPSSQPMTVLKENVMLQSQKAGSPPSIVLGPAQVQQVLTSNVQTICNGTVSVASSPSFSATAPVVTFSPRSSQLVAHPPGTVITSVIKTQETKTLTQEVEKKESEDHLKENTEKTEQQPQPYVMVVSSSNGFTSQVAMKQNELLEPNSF
# How it was run: as §1
# [5] = biological target: SPIB (Homo sapiens, UniProt Q01892 1-262)
# Sequence of SPIB (Q01892 whole entry): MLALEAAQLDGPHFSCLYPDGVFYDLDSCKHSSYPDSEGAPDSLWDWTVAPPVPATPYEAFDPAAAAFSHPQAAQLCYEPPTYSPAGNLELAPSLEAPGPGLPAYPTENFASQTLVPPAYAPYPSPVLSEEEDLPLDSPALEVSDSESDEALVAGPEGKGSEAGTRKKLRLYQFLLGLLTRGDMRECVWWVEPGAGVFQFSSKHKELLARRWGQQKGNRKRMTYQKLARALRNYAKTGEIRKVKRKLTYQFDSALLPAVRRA
# How it was run: as §1
# [6] = biological target: T4, ELK3 (Homo sapiens, UniProt P41970 1-407)
# T4 sequence: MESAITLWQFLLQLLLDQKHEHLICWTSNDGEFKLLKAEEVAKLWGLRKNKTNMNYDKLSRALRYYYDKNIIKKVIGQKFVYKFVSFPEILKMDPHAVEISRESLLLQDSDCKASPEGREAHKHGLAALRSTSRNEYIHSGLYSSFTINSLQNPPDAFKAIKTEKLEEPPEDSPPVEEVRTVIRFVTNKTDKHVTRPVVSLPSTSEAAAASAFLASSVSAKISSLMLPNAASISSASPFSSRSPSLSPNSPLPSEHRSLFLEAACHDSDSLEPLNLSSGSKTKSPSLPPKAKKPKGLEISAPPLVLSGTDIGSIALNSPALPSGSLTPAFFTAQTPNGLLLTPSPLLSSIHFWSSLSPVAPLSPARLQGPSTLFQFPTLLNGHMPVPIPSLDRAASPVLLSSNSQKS
# How it was run: as §1
# [7] = biological target: T5, FEV (Homo sapiens, UniProt Q99581 1-238)
# T5 sequence: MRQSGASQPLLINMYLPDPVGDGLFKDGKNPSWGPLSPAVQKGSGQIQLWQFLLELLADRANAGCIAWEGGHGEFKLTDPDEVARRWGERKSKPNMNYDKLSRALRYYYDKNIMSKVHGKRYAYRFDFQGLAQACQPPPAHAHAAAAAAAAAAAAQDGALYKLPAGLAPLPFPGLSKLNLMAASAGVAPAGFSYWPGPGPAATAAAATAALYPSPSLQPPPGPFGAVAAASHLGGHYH
# How it was run: as §1
# [8] = biological target: ETV5 (Homo sapiens, UniProt P41161 1-510)
# Sequence of ETV5 (P41161 whole entry): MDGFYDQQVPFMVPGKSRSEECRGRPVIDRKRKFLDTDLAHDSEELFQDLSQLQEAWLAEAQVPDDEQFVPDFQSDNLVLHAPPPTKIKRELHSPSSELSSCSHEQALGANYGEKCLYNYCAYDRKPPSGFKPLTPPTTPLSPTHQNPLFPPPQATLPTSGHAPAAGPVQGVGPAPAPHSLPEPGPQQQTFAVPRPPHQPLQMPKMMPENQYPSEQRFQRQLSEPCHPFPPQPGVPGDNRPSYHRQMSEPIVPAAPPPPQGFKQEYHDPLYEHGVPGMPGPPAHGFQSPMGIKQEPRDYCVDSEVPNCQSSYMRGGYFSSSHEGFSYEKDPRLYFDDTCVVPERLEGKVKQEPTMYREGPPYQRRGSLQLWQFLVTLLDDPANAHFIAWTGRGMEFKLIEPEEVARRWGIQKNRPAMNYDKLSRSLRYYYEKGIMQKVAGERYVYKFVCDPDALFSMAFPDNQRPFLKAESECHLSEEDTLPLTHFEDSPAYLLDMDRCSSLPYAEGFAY
# How it was run: as §1
# [9] = biological target: ELF4 (Homo sapiens, UniProt Q99607 1-663)
# Sequence of ELF4 (Q99607 whole entry): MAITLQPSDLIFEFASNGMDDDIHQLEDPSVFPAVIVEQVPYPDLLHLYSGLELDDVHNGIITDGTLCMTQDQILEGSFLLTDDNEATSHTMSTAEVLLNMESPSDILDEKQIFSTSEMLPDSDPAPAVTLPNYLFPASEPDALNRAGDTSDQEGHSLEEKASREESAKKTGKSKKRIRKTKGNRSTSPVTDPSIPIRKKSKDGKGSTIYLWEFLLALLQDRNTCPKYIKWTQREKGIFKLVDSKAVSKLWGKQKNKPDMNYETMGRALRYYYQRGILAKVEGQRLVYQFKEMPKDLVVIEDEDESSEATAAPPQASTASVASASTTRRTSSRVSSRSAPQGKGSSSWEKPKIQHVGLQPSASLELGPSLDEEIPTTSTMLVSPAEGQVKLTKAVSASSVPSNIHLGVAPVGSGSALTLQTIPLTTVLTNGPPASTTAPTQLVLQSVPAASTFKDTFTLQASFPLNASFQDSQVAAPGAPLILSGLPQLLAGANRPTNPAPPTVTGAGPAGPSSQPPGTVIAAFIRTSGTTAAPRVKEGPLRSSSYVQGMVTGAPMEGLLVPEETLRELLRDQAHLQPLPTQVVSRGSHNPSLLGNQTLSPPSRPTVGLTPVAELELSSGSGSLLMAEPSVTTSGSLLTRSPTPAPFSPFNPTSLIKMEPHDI
# How it was run: as §1
# [10] = biological target: T6, ELF3 (Homo sapiens, UniProt P78545 1-371)
# T6 sequence: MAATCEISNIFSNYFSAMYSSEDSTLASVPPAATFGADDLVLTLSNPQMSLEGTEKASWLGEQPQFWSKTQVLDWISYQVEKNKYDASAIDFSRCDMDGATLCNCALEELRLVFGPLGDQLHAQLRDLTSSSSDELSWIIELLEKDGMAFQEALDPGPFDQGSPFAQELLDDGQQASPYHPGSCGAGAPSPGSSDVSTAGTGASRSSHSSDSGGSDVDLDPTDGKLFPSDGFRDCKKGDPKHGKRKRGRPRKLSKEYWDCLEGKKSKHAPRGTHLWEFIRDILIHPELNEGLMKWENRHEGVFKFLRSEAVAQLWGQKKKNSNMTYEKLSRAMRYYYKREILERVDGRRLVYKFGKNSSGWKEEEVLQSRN
# How it was run: as §1
# [11] = biological target: T7, ERF (Homo sapiens, UniProt P50548 1-548)
# T7 sequence: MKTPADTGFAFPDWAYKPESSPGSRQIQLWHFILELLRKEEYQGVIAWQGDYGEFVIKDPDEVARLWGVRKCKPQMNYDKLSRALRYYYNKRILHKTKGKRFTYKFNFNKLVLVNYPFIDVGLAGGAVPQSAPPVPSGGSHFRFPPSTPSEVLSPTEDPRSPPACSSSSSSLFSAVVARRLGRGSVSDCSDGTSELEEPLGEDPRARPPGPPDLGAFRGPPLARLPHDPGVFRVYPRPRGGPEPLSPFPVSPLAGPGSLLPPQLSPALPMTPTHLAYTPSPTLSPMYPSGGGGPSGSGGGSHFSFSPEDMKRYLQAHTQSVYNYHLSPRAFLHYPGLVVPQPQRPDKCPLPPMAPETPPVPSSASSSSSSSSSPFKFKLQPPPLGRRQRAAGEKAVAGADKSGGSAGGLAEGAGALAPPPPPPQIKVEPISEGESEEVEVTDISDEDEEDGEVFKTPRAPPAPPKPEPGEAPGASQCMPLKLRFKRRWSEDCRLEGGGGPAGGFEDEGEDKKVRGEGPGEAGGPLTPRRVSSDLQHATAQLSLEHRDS
# How it was run: as §1
# [12] = biological target: T8, ETV3L (Homo sapiens, UniProt Q6ZN32 1-361)
# T8 sequence: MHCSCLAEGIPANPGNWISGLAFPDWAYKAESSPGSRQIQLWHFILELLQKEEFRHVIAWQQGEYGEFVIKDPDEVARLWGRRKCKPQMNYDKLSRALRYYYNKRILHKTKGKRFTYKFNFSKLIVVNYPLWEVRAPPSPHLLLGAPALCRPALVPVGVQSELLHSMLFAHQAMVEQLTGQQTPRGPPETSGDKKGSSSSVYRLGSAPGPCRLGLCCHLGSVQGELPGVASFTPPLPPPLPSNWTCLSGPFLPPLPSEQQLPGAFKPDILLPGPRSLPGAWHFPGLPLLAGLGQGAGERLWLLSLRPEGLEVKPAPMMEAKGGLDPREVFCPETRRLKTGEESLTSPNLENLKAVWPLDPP
# How it was run: as §1
# [13] = biological target: T9, ETS2 (Homo sapiens, UniProt P15036 1-469)
# T9 sequence: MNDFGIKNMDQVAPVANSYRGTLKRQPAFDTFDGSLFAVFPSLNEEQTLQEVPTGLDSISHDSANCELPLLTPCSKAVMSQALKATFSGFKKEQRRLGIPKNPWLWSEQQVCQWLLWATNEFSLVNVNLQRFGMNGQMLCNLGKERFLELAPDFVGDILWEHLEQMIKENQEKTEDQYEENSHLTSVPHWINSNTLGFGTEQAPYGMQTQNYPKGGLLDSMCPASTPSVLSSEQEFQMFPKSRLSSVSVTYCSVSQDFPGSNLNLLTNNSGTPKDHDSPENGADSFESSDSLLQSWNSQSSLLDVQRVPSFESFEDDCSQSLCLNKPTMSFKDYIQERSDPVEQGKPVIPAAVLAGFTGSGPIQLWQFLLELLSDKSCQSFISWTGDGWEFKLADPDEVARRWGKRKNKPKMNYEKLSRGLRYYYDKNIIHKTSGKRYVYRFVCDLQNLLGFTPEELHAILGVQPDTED
# How it was run: as §1
# [14] = biological target: T10, SPDEF (Homo sapiens, UniProt O95238 1-335)
# T10 sequence: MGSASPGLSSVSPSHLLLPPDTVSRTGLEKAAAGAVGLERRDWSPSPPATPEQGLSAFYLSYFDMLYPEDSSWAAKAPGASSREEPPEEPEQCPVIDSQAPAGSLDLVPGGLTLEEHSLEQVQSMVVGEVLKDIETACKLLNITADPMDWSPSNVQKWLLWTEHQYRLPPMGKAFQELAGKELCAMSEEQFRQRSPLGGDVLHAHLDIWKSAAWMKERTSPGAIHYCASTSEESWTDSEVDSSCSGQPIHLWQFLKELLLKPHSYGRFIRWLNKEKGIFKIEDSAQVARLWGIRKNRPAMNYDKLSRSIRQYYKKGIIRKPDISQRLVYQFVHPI
# How it was run: as §1
# [15] = biological target: T11, ETV7 (Homo sapiens, UniProt Q9Y603 1-341)
# T11 sequence: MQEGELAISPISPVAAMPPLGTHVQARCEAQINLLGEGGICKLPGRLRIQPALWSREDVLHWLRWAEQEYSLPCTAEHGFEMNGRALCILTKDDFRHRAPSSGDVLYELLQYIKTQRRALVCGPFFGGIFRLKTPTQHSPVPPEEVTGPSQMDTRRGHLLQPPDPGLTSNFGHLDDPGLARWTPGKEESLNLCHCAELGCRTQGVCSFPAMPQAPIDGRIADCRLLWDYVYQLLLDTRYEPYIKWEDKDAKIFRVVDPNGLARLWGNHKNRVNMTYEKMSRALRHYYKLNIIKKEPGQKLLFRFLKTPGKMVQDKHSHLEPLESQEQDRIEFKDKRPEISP
# How it was run: as §1
# [16] = biological target: T12, ETV3 (Homo sapiens, UniProt P41162-2 1-143)
# T12 sequence: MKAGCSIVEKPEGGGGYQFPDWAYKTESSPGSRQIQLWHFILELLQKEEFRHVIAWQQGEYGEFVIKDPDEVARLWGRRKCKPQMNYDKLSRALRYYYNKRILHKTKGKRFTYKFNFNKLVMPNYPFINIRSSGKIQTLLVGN
# How it was run: as §1
# [17] = biological target: ETV6 (Homo sapiens, UniProt P41212 1-452)
# Sequence of ETV6 (P41212 whole entry): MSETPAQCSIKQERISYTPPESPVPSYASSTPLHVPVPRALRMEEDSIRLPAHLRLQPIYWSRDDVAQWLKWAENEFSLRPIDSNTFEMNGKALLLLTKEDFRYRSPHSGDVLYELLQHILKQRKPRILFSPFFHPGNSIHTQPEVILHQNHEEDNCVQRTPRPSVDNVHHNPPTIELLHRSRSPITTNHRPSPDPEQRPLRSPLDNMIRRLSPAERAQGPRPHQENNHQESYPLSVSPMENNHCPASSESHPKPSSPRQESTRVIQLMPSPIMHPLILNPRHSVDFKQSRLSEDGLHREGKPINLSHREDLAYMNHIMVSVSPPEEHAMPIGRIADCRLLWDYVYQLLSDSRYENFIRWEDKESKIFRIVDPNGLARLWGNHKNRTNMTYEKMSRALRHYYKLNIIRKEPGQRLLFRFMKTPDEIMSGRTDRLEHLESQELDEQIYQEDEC
# How it was run: as §1
sequence,measurement,setting,value
CCGCAG,binding signal,[1],"1.09 fold enrichment (6-mer frequency, TF over GST control)"
same,binding signal,[2],"1.13 fold enrichment (6-mer frequency, TF over GST control)"
same,binding signal,[3],"1.06 fold enrichment (6-mer frequency, TF over GST control)"
same,binding signal,[4],"1.01 fold enrichment (6-mer frequency, TF over GST control)"
same,binding signal,[5],"1.21 fold enrichment (6-mer frequency, TF over GST control)"
same,binding signal,[6],"1.14 fold enrichment (6-mer frequency, TF over GST control)"
same,binding signal,[7],"1.08 fold enrichment (6-mer frequency, TF over GST control)"
same,binding signal,[8],"1.12 fold enrichment (6-mer frequency, TF over GST control)"
same,binding signal,[9],"1.07 fold enrichment (6-mer frequency, TF over GST control)"
same,binding signal,[10],"1.19 fold enrichment (6-mer frequency, TF over GST control)"
same,binding signal,[11],"1.12 fold enrichment (6-mer frequency, TF over GST control)"
same,binding signal,[12],"1.02 fold enrichment (6-mer frequency, TF over GST control)"
same,binding signal,[13],"1.06 fold enrichment (6-mer frequency, TF over GST control)"
same,binding signal,[14],"1.07 fold enrichment (6-mer frequency, TF over GST control)"
same,binding signal,[15],"1.12 fold enrichment (6-mer frequency, TF over GST control)"
same,binding signal,[16],"1.07 fold enrichment (6-mer frequency, TF over GST control)"
same,binding signal,[17],"1 fold enrichment (6-mer frequency, TF over GST control)"
